Results reported in PubChem BioAssay (NCATS).
Where “and” joins values, the source holds several entries; their conditions need not be identical. Equal values may be shown once. A number with no mark means an inactive call. Results filed as inconclusive are left out. Calls of active or inactive are those of the source. Calls come from the whole dose curve; as a rule, active = well fitted curve in the direction sought with a large enough effect; inconclusive = small, poorly fitted or top-dose-only effect, or another doubt; inactive = no such curve, though single readings can be large; an effect the other way counts as inactive or inconclusive.

How the values were obtained:
[1] = target: Cytochrome P450 2C9 (Homo sapiens) (UniProt P11712); assay: qHTS Assay for Inhibitors and Substrates of Cytochrome P450 2C9 (AID 883); conditions: recombinant CYP2C9, luciferin-H luminescence, 60 min; series mostly up to 11.4 µM; note: nearly all actives have a fitted effect of over 60% in size; note: potency is the fitted concentration of half-maximal effect; for activity change, negative = inhibition: % is set by controls: 0 for no effect and ±100 for the full control effect
Chain of Cytochrome P450 2C9 (Homo sapiens) (P11712 whole entry, looked up): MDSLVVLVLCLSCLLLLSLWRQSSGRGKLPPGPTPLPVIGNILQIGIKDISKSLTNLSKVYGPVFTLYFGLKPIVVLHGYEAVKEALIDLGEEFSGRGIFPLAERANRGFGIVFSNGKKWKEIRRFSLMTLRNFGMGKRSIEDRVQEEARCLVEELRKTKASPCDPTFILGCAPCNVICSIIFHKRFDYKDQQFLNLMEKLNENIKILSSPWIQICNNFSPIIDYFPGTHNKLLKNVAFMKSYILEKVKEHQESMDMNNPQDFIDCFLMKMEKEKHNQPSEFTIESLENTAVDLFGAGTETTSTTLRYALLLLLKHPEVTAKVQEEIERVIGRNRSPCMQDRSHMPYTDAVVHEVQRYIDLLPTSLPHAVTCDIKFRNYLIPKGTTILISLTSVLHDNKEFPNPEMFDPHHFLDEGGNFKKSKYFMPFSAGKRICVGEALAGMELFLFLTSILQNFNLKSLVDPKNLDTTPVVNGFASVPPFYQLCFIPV
In short: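 10nM CYP2C9 + 100uM Luciferin-H (=KM), 25mM KPO4; cpd 10 min 37C; NADPH regen, 60 min 37C; stop/detect with P450 Glo-Buffer 20 min; luminescence. Norm. to 57uM sulphaphenazole as full inhibition.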

[2] = target: Cytochrome P450 3A4 (Homo sapiens) (UniProt P08684); assay: qHTS Assay for Inhibitors and Substrates of Cytochrome P450 3A4 (AID 884); conditions: recombinant CYP3A4, Luciferin-PPXE luminescence; series mostly up to 57.1 µM; note: nearly all actives have a fitted effect of over 50% in size; note: potency is the fitted concentration of half-maximal effect; for activity change, negative = inhibition: % is set by controls: 0 for no effect and ±100 for the full control effect
Chain of Cytochrome P450 3A4 (Homo sapiens) (P08684 whole entry, looked up): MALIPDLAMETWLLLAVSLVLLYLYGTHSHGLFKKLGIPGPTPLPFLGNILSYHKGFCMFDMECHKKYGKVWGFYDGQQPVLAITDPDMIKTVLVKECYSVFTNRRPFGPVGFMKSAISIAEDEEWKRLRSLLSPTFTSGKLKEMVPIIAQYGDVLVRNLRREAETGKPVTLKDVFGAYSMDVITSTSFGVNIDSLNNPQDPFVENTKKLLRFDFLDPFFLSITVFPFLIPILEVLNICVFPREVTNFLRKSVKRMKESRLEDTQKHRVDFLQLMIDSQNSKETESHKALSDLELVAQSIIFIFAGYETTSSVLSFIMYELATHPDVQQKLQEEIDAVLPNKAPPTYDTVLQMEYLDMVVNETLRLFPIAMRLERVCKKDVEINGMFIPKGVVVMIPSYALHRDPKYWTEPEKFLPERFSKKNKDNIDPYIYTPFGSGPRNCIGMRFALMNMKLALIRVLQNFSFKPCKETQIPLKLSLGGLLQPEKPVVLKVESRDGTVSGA
In short: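 20 nM human CYP3A4 with 25 uM Luciferin-PPXE (at KM) in 200 mM KPO4, preincubated 10 min with compound; NADPH regeneration started a 60 min RT reaction. Luciferin detected by luminescence, normalized to 57 uM ketoconazole as full inhibition.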

[3] = target: Cytochrome P450 3A4 (Homo sapiens) (UniProt P08684); assay: qHTS Assay for Activators of Cytochrome P450 3A4 (AID 885); conditions: recombinant CYP3A4, Luciferin-PPXE luminescence, 60 min; series mostly up to 57.1 µM; note: nearly all actives have a fitted effect of over 65% in size
In short: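 Signal was normalized against complete inhibition by 57 uM ketoconazole. The reaction used 20nM CYP3A4 with 25uM Luciferin-PPXE, 10-min compound preincubation and a 60-min NADPH-supported step at RT.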

[4] = target: Cytochrome P450 2D6 (Homo sapiens) (UniProt P10635); assay: qHTS Assay for Inhibitors and Substrates of Cytochrome P450 2D6 (AID 891); conditions: recombinant CYP2D6, luciferin-ME EGE luminescence; series mostly up to 11.4 µM; note: nearly all actives have a fitted effect of over 60% in size; note: potency is the fitted concentration of half-maximal effect;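 for activity change, negative = inhibition: luciferin methyl ether substrate demethylated by CYP2D6 with NADPH regeneration; % is set by controls: 0 for no effect and ±100 for the full control effect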
Chain of Cytochrome P450 2D6 (Homo sapiens) (P10635 whole entry, looked up): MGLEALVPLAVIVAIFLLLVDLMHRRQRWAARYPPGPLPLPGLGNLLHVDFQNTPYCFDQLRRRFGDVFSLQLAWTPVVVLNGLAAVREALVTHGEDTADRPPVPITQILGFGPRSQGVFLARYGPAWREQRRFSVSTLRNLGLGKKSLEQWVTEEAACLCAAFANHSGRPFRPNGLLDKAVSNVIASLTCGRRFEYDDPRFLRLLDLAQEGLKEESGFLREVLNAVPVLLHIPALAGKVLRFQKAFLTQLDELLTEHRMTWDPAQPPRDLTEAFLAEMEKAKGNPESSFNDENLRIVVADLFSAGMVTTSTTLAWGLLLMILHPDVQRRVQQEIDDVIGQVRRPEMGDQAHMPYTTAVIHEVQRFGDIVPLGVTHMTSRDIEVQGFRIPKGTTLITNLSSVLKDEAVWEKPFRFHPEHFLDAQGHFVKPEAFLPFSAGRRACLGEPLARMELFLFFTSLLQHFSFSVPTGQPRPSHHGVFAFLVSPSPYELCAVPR
In short: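 Human CYP2D6 (5 nM) with 30 uM Luciferin-ME EGE (at Km) in 100 mM KPO4, compound preincubated 10 min, then NADPH regeneration system for 60 min at room temperature. Luciferin read by luminescence; normalized to 1.43 uM quinidine.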

[5] = target: Cytochrome P450 2C19 (Homo sapiens) (UniProt P33261); assay: qHTS Assay for Inhibitors and Substrates of Cytochrome P450 2C19 (AID 899); conditions: recombinant CYP2C19, luciferin-H EGE luminescence; series mostly up to 11.4 µM; note: % is set by controls: 0 for no effect and ±100 for the full control effect; nearly all actives have a fitted effect of over 60% in size
Chain of Cytochrome P450 2C19 (Homo sapiens) (P33261 whole entry, looked up): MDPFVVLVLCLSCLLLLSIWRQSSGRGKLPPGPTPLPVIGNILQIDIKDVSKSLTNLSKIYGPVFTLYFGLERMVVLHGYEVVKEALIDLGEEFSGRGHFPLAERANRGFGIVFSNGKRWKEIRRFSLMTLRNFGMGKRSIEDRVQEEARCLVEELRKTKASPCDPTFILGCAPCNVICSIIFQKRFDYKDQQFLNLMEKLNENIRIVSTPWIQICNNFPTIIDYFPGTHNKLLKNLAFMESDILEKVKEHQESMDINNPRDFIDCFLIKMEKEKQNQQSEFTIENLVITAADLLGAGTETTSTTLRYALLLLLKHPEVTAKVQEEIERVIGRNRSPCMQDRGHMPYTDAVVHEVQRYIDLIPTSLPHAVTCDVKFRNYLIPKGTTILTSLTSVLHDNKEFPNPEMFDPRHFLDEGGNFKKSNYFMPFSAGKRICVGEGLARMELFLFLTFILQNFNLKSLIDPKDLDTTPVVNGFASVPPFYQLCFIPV
In short: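 Luminescent read-out of luciferin formed from Luciferin-H EGE (10uM, equal to KM). Enzyme 5nM in 50mM KPO4; compound added, 10 min at 37C, then NADPH regenerating system for 60 min at 37C. Full inhibition defined by 57uM ketoconazole.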

| SMILES | Potency [1] | Potency [2] | activity change, positive = activation [3] | Potency [4] | Potency [5] | activity change, negative = inhibition [2] |
| --- | --- | --- | --- | --- | --- | --- |
| Cc1cc2c(nc1C)CCCN2C[C@H](O)CN1CCCc2nc(-c3ccc(Br)cc3)ccc21 | 2.51 µM (active) | 3.98 µM (active) | -65% [at 11.4 µM] and -47.8% [at 11.4 µM] | 3.16 µM (active) |  |  |
| CC(=O)c1ccc(C2C=CC(Oc3ccc(F)cc3C)C(CO)O2)cc1 (stereo unspecified) | inactive | 3.16 µM (active) | -76.9% [at 11.4 µM] | inactive |  |  |
| COc1ccc(OCC2CN3C(CCC(C)C3c3ccc(Br)cc3)C(=O)O2)cc1 (stereo unspecified) | inactive | 3.98 µM (active) | -46.6% [at 11.4 µM] and -70% [at 11.4 µM] | inactive | inactive |  |
| CC(=O)OCC1OC(C#CCCc2ccccc2)C=CC1OC(C)=O (stereo unspecified) | inactive | 3.16 µM (active) | -61.8% [at 11.4 µM] | inactive | inactive |  |
| CC1CCC2C(=O)N3C(CCC(C)[C@@H]3c3cccc(N4CCOCC4)c3)C(=O)N2C1c1cccc(Br)c1 (stereo partly specified) | 2.51 µM (active) | 0.0251 µM (active) | -62% [at 11.4 µM] | inactive |  |  |
| CC(=O)c1ccc(OC2C(O)COC2/C=C/c2ccc(Cl)cc2)cc1 (stereo unspecified) | inactive |  | -50% [at 11.4 µM] | inactive |  | -27.7% [at 11.4 µM] |
| CC#CC(C)C(OCOC)C(CC(C)Cc1cc(Br)cc(OCc2ccccc2)c1OC)OC (stereo unspecified) | inactive | 3.16 µM (active) | -76.2% [at 11.4 µM] | inactive | inactive |  |
